Laboratory results reported in the supplement of paper PMC11732987, “Enantioselective OTUD7B fragment discovery through chemoproteomics screening and high-throughput optimisation” (Communications Chemistry, 2025).
A number with no mark means an inactive call.

How the values were obtained:
Assay in all cases: log2 ratio of Biotin-Ahx-Ub-VS probe labelling (fragment/DMSO); higher = less target engagement (more negative = stronger competition), active = hit call of the paper (q ≤ 0.05, log2 ratio ≤ -1)
Details in all cases: compound concentration: 200 uM; treatment time: 3 h
OTUD6B = biological target: T1, OTUD6B (UniProt Q8N6M0)
T1 sequence (whole entry): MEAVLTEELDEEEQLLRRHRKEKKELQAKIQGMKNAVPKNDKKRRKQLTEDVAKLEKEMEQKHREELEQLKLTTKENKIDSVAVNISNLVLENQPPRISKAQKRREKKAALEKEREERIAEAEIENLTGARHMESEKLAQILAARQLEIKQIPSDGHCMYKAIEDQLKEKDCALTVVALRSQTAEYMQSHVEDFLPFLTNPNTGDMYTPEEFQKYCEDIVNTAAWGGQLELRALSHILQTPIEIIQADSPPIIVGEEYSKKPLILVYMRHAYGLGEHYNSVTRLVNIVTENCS
How it was run: (§1)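 Fragment (200 µM) or vehicle was incubated for 3 h with triplicate HEK293T lysate samples of 495 µg, which were then treated with Biotin-Ahx-Ub-VS at 0.5 µM final for 1 h. Labelled DUBs were enriched on NeutrAvidin, digested with LysC and trypsin, and analysed by diaPASEF LC-MS/MS. Values are average log2 fragment/vehicle ratios from an unpaired t-test on global-median-normalised Spectronaut label-free quantities, using proteins with ≥2 unique peptides.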

OTUD7B = biological target: T2, OTUD7B (UniProt Q6GQQ9)
T2 sequence (whole entry): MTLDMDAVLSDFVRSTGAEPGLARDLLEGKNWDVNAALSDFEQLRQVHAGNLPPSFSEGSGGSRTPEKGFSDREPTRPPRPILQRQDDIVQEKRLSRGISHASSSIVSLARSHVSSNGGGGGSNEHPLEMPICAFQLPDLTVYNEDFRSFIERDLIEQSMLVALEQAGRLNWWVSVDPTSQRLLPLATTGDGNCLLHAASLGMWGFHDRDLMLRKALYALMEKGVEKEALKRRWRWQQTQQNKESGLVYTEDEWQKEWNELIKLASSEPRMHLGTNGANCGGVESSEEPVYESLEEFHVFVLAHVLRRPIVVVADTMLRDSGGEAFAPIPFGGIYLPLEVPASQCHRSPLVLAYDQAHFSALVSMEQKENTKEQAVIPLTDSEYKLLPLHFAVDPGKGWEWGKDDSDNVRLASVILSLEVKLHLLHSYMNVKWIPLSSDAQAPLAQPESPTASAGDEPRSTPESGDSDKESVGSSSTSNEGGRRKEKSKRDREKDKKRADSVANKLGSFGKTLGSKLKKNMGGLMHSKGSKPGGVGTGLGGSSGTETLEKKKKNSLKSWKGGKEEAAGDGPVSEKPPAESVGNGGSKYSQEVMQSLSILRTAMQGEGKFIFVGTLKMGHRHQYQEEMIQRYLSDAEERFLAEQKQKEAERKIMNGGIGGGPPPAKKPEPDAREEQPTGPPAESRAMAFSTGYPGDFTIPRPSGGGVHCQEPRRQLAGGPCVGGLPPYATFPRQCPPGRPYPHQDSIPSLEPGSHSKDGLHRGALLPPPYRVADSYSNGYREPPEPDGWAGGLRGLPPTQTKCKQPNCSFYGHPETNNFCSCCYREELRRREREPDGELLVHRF
How it was run: as §1

PRPF8 = PRPF8 (UniProt Q6P2Q9)
How it was run: as §1

PSMD7 = biological target: T3, PSMD7 (UniProt P51665)
T3 sequence (whole entry): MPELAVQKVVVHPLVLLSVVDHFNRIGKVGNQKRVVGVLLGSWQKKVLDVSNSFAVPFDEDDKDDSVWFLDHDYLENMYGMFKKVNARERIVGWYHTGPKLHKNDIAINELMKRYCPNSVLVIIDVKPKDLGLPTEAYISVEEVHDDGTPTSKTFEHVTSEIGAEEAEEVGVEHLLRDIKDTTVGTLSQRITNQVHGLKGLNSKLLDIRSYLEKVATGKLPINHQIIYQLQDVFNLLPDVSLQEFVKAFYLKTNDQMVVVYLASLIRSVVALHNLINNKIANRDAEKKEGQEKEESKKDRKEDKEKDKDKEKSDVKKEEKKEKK
How it was run: as §1

UCHL1 = UCHL1 (UniProt P09936)
How it was run: as §1

UCHL3 = biological target: T4, UCHL3 (UniProt P15374)
T4 sequence (whole entry): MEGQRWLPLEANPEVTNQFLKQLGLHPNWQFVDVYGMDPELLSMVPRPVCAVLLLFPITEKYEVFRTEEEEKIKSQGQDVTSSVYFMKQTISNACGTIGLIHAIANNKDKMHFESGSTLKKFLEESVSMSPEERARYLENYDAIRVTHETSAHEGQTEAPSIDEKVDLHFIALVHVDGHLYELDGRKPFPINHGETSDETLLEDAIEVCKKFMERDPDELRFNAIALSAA
How it was run: as §1

UCHL5 = biological target: T5, UCHL5 (UniProt Q9Y5K5)
T5 sequence (whole entry): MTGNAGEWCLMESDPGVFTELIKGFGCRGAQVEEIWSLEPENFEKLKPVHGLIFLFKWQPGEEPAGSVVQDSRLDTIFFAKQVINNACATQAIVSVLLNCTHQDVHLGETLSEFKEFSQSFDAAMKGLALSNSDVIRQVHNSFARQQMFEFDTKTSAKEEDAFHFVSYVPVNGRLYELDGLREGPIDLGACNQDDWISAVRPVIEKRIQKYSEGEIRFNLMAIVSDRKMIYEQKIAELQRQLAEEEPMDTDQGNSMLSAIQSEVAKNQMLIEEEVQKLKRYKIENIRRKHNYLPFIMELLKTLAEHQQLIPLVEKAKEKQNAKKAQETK
How it was run: as §1

USP10 = USP10 (UniProt Q14694)
How it was run: as §1

USP15 = biological target: T6, USP15 (UniProt Q9Y4E8)
T6 sequence (whole entry): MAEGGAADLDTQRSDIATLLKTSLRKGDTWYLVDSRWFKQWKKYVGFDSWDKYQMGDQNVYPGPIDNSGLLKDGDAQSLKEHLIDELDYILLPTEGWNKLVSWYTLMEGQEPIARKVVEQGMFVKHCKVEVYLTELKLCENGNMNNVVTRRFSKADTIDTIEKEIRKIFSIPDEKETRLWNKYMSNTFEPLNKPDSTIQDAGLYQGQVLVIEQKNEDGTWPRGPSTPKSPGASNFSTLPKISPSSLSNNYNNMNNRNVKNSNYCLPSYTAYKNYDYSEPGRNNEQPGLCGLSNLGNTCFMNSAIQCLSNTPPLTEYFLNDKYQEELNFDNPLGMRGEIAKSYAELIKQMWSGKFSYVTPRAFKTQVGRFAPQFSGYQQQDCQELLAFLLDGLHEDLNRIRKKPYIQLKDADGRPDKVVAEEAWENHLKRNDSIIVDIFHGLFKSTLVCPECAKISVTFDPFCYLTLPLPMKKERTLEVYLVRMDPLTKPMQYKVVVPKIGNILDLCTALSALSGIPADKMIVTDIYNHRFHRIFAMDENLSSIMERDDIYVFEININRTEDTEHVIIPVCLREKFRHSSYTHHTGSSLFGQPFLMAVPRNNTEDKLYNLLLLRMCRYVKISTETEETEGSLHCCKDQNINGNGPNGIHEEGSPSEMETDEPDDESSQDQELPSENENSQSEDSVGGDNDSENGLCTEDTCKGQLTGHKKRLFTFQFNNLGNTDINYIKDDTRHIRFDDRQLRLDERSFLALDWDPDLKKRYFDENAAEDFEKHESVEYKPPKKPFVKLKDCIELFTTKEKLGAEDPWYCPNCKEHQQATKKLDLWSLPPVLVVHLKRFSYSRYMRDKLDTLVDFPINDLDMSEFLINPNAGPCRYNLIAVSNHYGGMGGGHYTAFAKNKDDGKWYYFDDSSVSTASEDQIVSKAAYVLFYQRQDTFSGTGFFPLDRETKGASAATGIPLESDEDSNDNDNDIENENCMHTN
How it was run: as §1

USP16 = USP16 (UniProt Q9Y5T5)
How it was run: as §1

USP16, sequence (Q9Y5T5 whole entry, looked up): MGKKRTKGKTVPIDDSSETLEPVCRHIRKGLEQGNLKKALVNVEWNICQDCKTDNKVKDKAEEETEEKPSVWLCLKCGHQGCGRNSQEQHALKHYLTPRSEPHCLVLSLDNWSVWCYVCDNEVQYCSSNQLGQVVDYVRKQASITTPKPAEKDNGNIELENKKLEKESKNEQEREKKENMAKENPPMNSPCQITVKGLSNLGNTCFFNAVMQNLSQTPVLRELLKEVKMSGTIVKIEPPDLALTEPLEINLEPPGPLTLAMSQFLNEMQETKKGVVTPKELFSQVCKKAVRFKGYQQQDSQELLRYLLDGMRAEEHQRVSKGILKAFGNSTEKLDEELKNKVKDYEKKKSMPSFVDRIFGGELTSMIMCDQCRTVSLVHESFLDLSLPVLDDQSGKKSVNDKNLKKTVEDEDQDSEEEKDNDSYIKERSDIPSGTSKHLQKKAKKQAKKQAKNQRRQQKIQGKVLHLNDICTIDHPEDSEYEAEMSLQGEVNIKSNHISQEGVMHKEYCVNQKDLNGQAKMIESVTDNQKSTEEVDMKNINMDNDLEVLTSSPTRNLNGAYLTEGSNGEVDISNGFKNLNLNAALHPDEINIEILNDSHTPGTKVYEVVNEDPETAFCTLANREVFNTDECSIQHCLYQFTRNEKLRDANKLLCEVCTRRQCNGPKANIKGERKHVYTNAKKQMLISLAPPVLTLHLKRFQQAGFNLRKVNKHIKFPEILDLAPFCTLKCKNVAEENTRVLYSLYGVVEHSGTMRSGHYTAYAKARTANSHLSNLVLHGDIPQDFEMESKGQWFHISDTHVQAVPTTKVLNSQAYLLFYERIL
USP10, sequence (Q14694 whole entry): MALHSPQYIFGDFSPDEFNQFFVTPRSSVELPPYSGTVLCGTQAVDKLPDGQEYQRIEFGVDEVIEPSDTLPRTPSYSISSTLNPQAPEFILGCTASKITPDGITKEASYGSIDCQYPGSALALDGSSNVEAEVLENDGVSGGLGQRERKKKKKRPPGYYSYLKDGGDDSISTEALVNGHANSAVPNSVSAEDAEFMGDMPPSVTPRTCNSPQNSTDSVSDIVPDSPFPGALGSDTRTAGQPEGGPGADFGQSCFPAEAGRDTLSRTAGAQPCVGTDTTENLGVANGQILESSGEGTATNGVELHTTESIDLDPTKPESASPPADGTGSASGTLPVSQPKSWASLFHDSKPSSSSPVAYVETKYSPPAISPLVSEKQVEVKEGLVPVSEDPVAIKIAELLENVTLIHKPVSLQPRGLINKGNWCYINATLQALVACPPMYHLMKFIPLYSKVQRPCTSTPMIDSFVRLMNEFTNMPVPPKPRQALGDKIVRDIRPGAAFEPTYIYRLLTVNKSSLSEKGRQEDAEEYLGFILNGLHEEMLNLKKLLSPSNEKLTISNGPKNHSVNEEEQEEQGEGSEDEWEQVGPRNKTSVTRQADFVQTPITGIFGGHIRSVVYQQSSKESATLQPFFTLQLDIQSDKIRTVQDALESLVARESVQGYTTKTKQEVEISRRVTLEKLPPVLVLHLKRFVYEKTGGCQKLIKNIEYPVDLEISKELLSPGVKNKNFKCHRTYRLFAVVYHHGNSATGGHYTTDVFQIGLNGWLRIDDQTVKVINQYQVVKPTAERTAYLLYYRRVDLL
UCHL1, sequence (P09936 whole entry, looked up): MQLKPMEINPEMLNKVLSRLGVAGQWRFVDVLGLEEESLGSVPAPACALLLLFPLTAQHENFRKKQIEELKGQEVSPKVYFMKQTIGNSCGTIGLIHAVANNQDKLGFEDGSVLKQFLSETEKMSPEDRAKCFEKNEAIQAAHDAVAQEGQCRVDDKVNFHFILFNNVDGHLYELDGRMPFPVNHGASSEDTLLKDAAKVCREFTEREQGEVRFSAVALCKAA

## O=C(CCl)N1CCOC(c2cccc(F)c2)C1 (stereo not given)
OTUD6B
  log2 ratio of Biotin-Ahx-Ub-VS probe labelling: -0.268
OTUD7B
  log2 ratio of Biotin-Ahx-Ub-VS probe labelling: -1.75 (active)
PRPF8
  log2 ratio of Biotin-Ahx-Ub-VS probe labelling: -0.107
PSMD7
  log2 ratio of Biotin-Ahx-Ub-VS probe labelling: -0.115
UCHL1
  log2 ratio of Biotin-Ahx-Ub-VS probe labelling: -1.68 (active)
UCHL3
  log2 ratio of Biotin-Ahx-Ub-VS probe labelling: 0.156
UCHL5
  log2 ratio of Biotin-Ahx-Ub-VS probe labelling: -0.463
USP10
  log2 ratio of Biotin-Ahx-Ub-VS probe labelling: -0.284
USP15
  log2 ratio of Biotin-Ahx-Ub-VS probe labelling: -0.387
USP16
  log2 ratio of Biotin-Ahx-Ub-VS probe labelling: 0.0465
